Test results from PubChem BioAssay (EPA / NIEHS).
Calls of active or inactive are those of the source. The calls were made as follows: active = hit-call score of the fitted dose curve at least 0.9, where 1 is the maximum; inactive = score below 0.9.

Read-out: Plasminogen activator inhibitor-1 (PAI1), SERPINE1 (gene 5054)
Assay: BSK_BE3C_PAI1: BioMAP Diversity Plus: BE3C Assay for Plasminogen activator inhibitor-1 (PAI1) Biomarker Activity (AID 2283037)
Conditions: primary human bronchial epithelial cells; actives raise or lower the signal
Experimental: BSK_BE3C is a cell-based, multiplexed-readout assay that uses bronchial epithelial cell, a human lung primary cell, with measurements taken at 24 hours after chemical dosing in a 96-well plate.BSK_BE3C_PAI1 is an assay component measured in the BSK_BE3C assay. It measures PAI-1 antibody related to regulation of gene expression using ELISA technology.Data from the assay component BSK_BE3C_PAI1 was analyzed into 1 assay endpoint. This assay endpoint, BSK_BE3C_PAI1, was analyzed with bidirectional fitting relative to DMSO as the negative control and baseline of activity. Using a type of binding reporter, gain or loss-of-signal activity can be used to understand changes in the signaling as they relate to the gene SERPINE1. Furthermore, this assay endpoint can be referred to as a primary readout, because this assay has produced multiple assay endpoints where this one serves a signaling function. To generalize the intended target to other relatable targets, this assay endpoint is annotated to the cytokine intended target family, where the subfamily is plasmogen activator inhibitor.
The levels of cell surface (or secreted, indicated by the prefix "s") biomarker endpoints were measured by ELISA. Overt cytotoxicity to cells in confluent adherent cultures (all systems other than the BT system) was assessed by measuring total protein levels using sulforhodamine B (SRB) staining in parallel cultures at the time of biomarker measurements, indicated as SRB endpoints. For proliferation assays for adherent cell types, individual cell types are cultured at sub-confluence and relative cell numbers quantified by SRB staining at time points optimized for each system (48 h: 3C and CASM3C systems; 72 h: BT and HDF3CGF systems; 96 h: SAg system). SRB was performed by staining cells with 0.1% SRB after fixation with 10% TCA and reading wells at 560 nm.Viability and proliferation of PBMC (T cells) was quantified by Alamar Blue reduction for the SAg and BT systems. For PBMC viability (referred to as PBMC Cytotoxicity within the assay endpoint names), cells were plated (75,000/well in a 96-well plate) and then chemical samples added for 1 h before addition of activators, SEB and TSST-1 (20 ng/mL final concentration each). Cells were incubated for 90 h. Then, Alamar Blue (20 uL/well) (Invitrogen, Cat DAL1100) was added for 6 h, and the plates were read with a fluorescence microplate reader at 546/580 nm (excitation/emission). For PBMC proliferation, cells were plated and activated as above but incubated for only 16 h prior to addition of Alamar Blue. Plates were read after 6 h.

| Structure (SMILES) | outcome | AC50 |
| --- | --- | --- |
| Cc1ccc(C(C)C)cc1 | inactive |  |
| CC/C(=C(/CC)c1ccc(O)cc1)c1ccc(O)cc1 |  | 20 µM (active) |
| CCCCCCCCOC(=O)c1cc(O)c(O)c(O)c1 |  | 32.8 µM (active) |
| CCN(CC)C(=O)c1cc(S(=O)(=O)Cc2ccccc2)c(N2CCC(c3ccccc3)CC2)cc1N(CC)CCN(C)C |  | 7.91 µM (active) |
| c1ccc2n[nH]nc2c1 | inactive |  |
| Oc1ccccc1 | inactive |  |
| CCCCCc1ccc(N)cc1 | inactive |  |
| O=C(OCCCCCCOC(=O)c1ccccc1)c1ccccc1 | inactive |  |
| Cc1occc1C(=O)Nc1ccc(C(=O)N2CCC(F)(F)/C(=C\C(=O)N3CCC(N4CCCCC4)CC3)c3ccccc32)cc1 | inactive |  |
| OC12N=C(c3ccccc3)SC1Cc1cc(Cl)ccc12 (stereo not given) | inactive |  |
| CN1C(=O)CC[C@H]1c1cccnc1 | inactive |  |
| C[C@]12CC[C@@H]3c4ccc(O)cc4CC[C@H]3[C@@H]1CCC2=O | inactive |  |
| O=C1O[C@H]([C@@H](O)CO)C(O)=C1O | inactive |  |
| Cc1cc(F)ccc1-c1cc(N2CC[C@@H](O)[C@H]2CO)ncc1N(C)C(=O)C(C)(C)c1cc(C(F)(F)F)cc(C(F)(F)F)c1 |  | 13 µM (active) |
| Cc1c2ccccc2c(C)c2c1ccc1ccccc12 |  | 29 µM (active) |
| Cc1cn([C@H]2C[C@H](N=[N+]=[N-])[C@@H](CO)O2)c(=O)[nH]c1=O | inactive |  |
| O=c1c(-c2ccc(O)cc2)coc2cc(O)cc(O)c12 | inactive |  |
| CC(C)(c1cc(Br)c(O)c(Br)c1)c1cc(Br)c(O)c(Br)c1 |  | 4.89 µM (active) |
| Cc1ccc2oc(CN(Cc3ccccc3)C(=O)Nc3c(F)cc(F)cc3F)c(-c3ccc(Cl)cc3)c2c1 | inactive |  |
| CCCCOC(=O)CC(CC(=O)OCCCC)(OC(C)=O)C(=O)OCCCC | inactive |  |

| Structure (SMILES) | outcome | AC50 |
| --- | --- | --- |
| Oc1ccc2ccccc2c1 | inactive |  |
| CCN(Cc1cccc(S(=O)(=O)O)c1)c1ccc(C(=C2C=CC(=[N+](CC)Cc3cccc(S(=O)(=O)O)c3)C=C2)c2ccccc2S(=O)(=O)[O-])cc1 | inactive |  |
| O=C(O)c1ccccc1-n1cc(C(=O)O)c(=O)c2cc(Nc3c(F)cc(F)cc3Cl)c(Cl)cc21 | inactive |  |
| COc1cccc([C@H](O)C2CCN(CCc3ccc(F)cc3)CC2)c1OC | inactive |  |
| CCCCOC(=O)c1ccc(O)cc1 | inactive |  |
| CN1C(=O)N(c2ccccc2Br)Cc2cnc(Nc3ccc4c(c3)OCC(CO)O4)nc21 (stereo not given) |  | 1.63 µM (active) |
| Clc1cc(Cl)c2c(c1)N=C1CCCCCN1C2 | inactive |  |
| C[C@]12CC[C@@H]3c4ccc(O)cc4CC[C@H]3[C@@H]1CC[C@H]2O | inactive |  |
| COCC(C)OCC(C)OCC(C)O (stereo not given) | inactive |  |
| O=C1c2ccccc2C(=O)N1CCc1noc(-c2ccc(CN3CCCCCC3)s2)n1 | inactive |  |
| CCCCCCCCOc1ccc(C(=O)c2ccccc2)c(O)c1 | inactive |  |
| CN(C[C@@H](CC[N+]12CCC(C3CCCCC3)(CC1)CC2)c1ccc(Cl)c(Cl)c1)C(=O)c1cc(C(F)(F)F)cc(C(F)(F)F)c1 |  | 12.5 µM (active) |
| CCN(Cc1cccnc1)C(=O)c1cccc(Cl)c1[C@]1(C)C(=O)N(Cc2ccc(OC)cc2OC)c2ccc(Cl)cc21 |  | 3.79 µM (active) |
| O=C(O)Cn1c(=O)n(Cc2ccc(Br)cc2F)c(=O)c2ccc(Cl)cc21 | inactive |  |
| NC(=O)c1nc(-c2cccc(-c3cc(F)ccc3OCC(F)(F)C(F)(F)F)c2)n[nH]1 |  | 35.1 µM (active) |
| CCCCCCCCCCCCO | inactive |  |
| NCc1cccc(C2CCN(C(=O)c3ccc(C#Cc4ccccc4F)o3)CC2)c1 |  | 13.8 µM (active) |
| O=C(O)Cc1cc(I)c(Oc2ccc(O)c(I)c2)c(I)c1 |  | 15.2 µM (active) |
| CC(C)(C)c1cc(/C=C2\SC(N)=NC2=O)cc(C(C)(C)C)c1O | inactive |  |
| Cc1cccc2ccccc12 | inactive |  |
